The structures appear in SMILES notation. The panel holds about 83,000 compounds, 20% with a hit somewhere; the sample as a whole holds those more often.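 In brief: 96-well plates, 48 h treatment, single concentration, percent growth endpoint.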 Unmarked numbers belong to inactive results. The source made the active and inactive calls. Rule for the calls: active = growth percent below 10; inactive = the rest.

This assay has as its system NCI/ADR-RES ovarian. In words: NCI-60 one-dose screen, 48 h (100 = growth as untreated, 0 = no growth, -100 = all killed). The settings on record: 10 µM unless noted.
As for `COc1ccc(C2CC(c3cc(OC)c(OC)c(OC)c3)=NO2)cc1OCCCCOc1cc2c(cc1OC)C(=O)N1CCC[C@H]1C=N2` (stereo partly drawn), the growth was 19.8%.
Consider `NS(=O)(=O)c1ccc(-c2cc(-c3nnc(SCC(=O)Nc4ccc(C(=O)/C=C/c5ccc(Cl)cc5)cc4)n3-c3ccccc3)c3ccccc3n2)cc1`, for which the growth is 103%.
As to `CCCCNc1cc(-c2cn[nH]c2-c2cc(C)cc(OC)c2)nc(-c2cccnc2)n1`, the growth is 89.8%.
As for `C=C(C)[C@@H]1CCC[C@]2(C(=O)N3CCN(C)CC3)CC[C@]3(C)[C@@H](CC[C@@H]4[C@@]5(C)CC/C(=N\NC(=O)c6ccncc6)C(C)(C)[C@@H]5CC[C@]43C)[C@@H]12`, the figure is 99.3%; as for `COc1cc(C(=O)n2nc(N3CCOCC3)c3cc(-n4cccc4)ccc32)cc(OC)c1OC`, 68.5%.
As for `CC1=C(CCC(C)NCc2ccc(OCCCN3CCCCC3)cc2)C(C)(C)CCC1` (stereo not drawn), the figure is -40.5% (active); as for `CC1(C)CC[C@]23CC[C@]4(C)[C@H](CC[C@@H]5[C@@]6(C)C/C(=C/c7ccncc7)C(=O)C(C)(C)[C@@H]6CC[C@]54C)[C@H]2[C@H]1OC3`, 97.8%.
As for `COc1ccc(C(O)c2cc3c(N)c(C(=O)Nc4cccc(Cl)c4C)sc3nc2C)cc1` (stereo not drawn), the figure is 7.99% (active).

The record behind these values is PubChem BioAssay (NCI).
